Holding throughout (set-up): species or system human, MV4-11 + K-562 + COLO205 + SK-N-BE2 + OVCAR-8
The test system of one experiment is ACAD11. Particulars: read-out: apparent Kd, n = 1.
For a further experiment, the system named is ACVR1B. Particulars: read-out: apparent Kd, n = 1.
A further experiment concerns ACVR1. Particulars: read-out: apparent Kd, n = 1.
In the next experiment the test system is GSK3A. The following applies: read-out: apparent Kd, n = 1.
For another experiment, the system named is GSK3B. Particulars: read-out: apparent Kd, n = 1.
The subject of the next experiment is ZAK. The following applies: read-out: apparent Kd, n = 1.
Another experiment deals with DYRK1A. The following applies: read-out: apparent Kd; compound concentrations: 100 nM and 1000 nM (sheet 'Samples'), CATDS: 0.105735187935075; n = 1.
In another experiment the test system is FLT3. Particulars: read-out: apparent Kd; compound concentrations: 100 nM and 1000 nM (sheet 'Samples'), CATDS: 0.14042863340460501; n = 1.
In another experiment the test system is BTK. Particulars: read-out: apparent Kd; compound concentrations: 100 nM and 1000 nM (sheet 'Samples'), CATDS: 4.2074902264998597E-2; n = 1.
For the next experiment, the system named is EGFR. The following applies: read-out: apparent Kd; compound concentrations: 100 nM and 1000 nM (sheet 'Samples'), CATDS: 3.8994788715485701E-2; n = 1.
For another experiment, the system named is FRK. The following applies: read-out: apparent Kd, compound concentrations: 100 nM and 1000 nM (sheet 'Samples'), n = 1.
A further experiment deals with LYN. The following applies: read-out: apparent Kd; compound concentrations: 100 nM and 1000 nM (sheet 'Samples'), CATDS: 7.8976671860543801E-2; n = 1.
Another experiment deals with SRC. Particulars: read-out: apparent Kd, compound concentrations: 100 nM and 1000 nM (sheet 'Samples'), n = 1.
The next experiment relates to DDR1. The following applies: read-out: apparent Kd; compound concentrations:100 nM and 1000 nM (sheet 'Samples'); n = 1.
A further experiment deals with MAPK14. The following applies: read-out: apparent Kd, n = 1.
A further experiment concerns SIK2. The following applies: read-out: apparent Kd, n = 1.
Another experiment relates to TNK2. The following applies: read-out: apparent Kd; compound concentrations:100 nM and 1000 nM (sheet 'Samples'); n = 1.
For the next experiment, the system named is EPHA1. Particulars: read-out: apparent Kd; compound concentrations: 100 nM and 1000 nM (sheet 'Samples'), CATDS: 0.48562635988047498; n = 1.
[1] abbreviates: compound concentrations:100 nM and 1000 nM (sheet 'Samples').

Where two headings read alike, the source gives them in different places.

On to `COc1cccc(-n2ncc3c(N/N=C/c4ccc(C(=O)NCCN(C)C)cc4)ncnc32)c1.Cl` [GW784307A], for which the potency estimated from few doses is 1620 nM in the experiment with ACAD11 (compound concentrations: 100 nM and 1000 nM (sheet 'Samples'), CATDS: 2.6823851715364801E-2); 315 nM with ACVR1B (compound concentrations: 100 nM and 1000 nM (sheet 'Samples'), CATDS: 4.53928679778344E-2); 12.6 nM with ACVR1 (compound concentrations: 100 nM and 1000 nM (sheet 'Samples'), CATDS: 0.29663347499665699); 89 nM with GSK3A (compound concentrations: 100 nM and 1000 nM (sheet 'Samples'), CATDS: 8.2277419546057398E-2); 110 nM with GSK3B (compound concentrations: 100 nM and 1000 nM (sheet 'Samples'), CATDS: 7.3478066296280203E-2); 834 nM in the experiment on ZAK (compound concentrations: 100 nM and 1000 nM (sheet 'Samples'), CATDS: 3.20798372195591E-2).

For `O=C1N=C(NCCc2cccc(F)c2)S/C1=C\c1ccc2ncccc2c1` [RO4508344-000], the potency estimated from few doses in the experiment with DYRK1A is 750 nM; with FLT3, 431 nM.

In the case of `CCc1nc(-c2cccc(N(C)S(=O)(=O)c3ccccc3)c2)c(-c2ccnc(Nc3ccc(N4CCN(C(C)=O)CC4)nc3)n2)s1` [GSK1645895A], the potency estimated from few doses in the experiment with ZAK (compound concentrations: 100 nM and 1000 nM (sheet 'Samples'), CATDS: 0.12983068767625999) is 2300 nM.

As to `COc1cc2nccc(Nc3ccc(Oc4ccccc4)cc3)c2cc1OC.Cl` [GI261656A], the potency estimated from few doses in the experiment on BTK is 1400 nM; in the experiment on EGFR, 2360 nM; in the experiment with FRK (CATDS: 5.3958789023196299E-2), 470 nM; in the experiment with LYN, 160 nM; in the experiment with SRC (CATDS: 5.79534996745752E-2) it was 372 nM.

For the molecule `CN1CCN(Cc2cccc(-c3ccc4c(Nc5ccc(Oc6ccccc6)cc5)ccnc4c3)c2)CC1` [GW578342X], the potency estimated from few doses with SRC (CATDS: 9.2821429290207799E-2) was 825 nM.

`CNc1nccc(-c2c(-c3ccc(F)cc3)ncn2C2CCN(C)CC2)n1` [SB-222903]: the potency estimated from few doses was 348 nM in the experiment with DDR1; 29.9 nM in the experiment with MAPK14 (compound concentrations: 100 nM and 1000 nM (sheet 'Samples'), CATDS: 0.13479921836841699).

On to `COc1ccc(-c2nc3n(c2-c2ccncc2)CCC3)cc1.COc1ccc(-c2nc3n(c2-c2ccncc2)CCC3)cc1.O=S(=O)(O)O.O=S(=O)(O)O` [SKF-104493-B2], for which the potency estimated from few doses in the experiment on ACAD11 (compound concentrations: 100 nM and 1000 nM (sheet 'Samples'), CATDS: 0.103649602140053) was 2100 nM; in the experiment with ACVR1B (compound concentrations: 100 nM and 1000 nM (sheet 'Samples'), CATDS: 0.14344642008730599), 1030 nM; in the experiment with MAPK14 (compound concentrations: 100 nM and 1000 nM (sheet 'Samples'), CATDS: 0.181046976908248), 687 nM.

`COc1cc2ncn(-c3cc(OCc4cccs4)c(C(N)=O)s3)c2cc1OC` [GSK312948A]: the potency estimated from few doses with ACAD11 (setting [1]) is 766 nM.

Turning to `Cl.Cn1c(=O)c(Cc2ccc(F)cc2F)cc2cnc(NC3CCOCC3)nc21` [RO3308757-001], the potency estimated from few doses with GSK3A (setting [1]) was 484 nM; in the experiment on GSK3B (setting [1]), 745 nM; in the experiment with MAPK14 (setting [1]), 442 nM; in the experiment on SIK2 (setting [1]), 812 nM; with TNK2, 230 nM.

In the case of `Fc1ccc(-c2c(-c3ccncc3)[nH]c3nccnc23)cc1` [RO1155697-000], the potency estimated from few doses with ACAD11 (setting [1]) was 1300 nM; in the experiment with ACVR1B (setting [1]) it was 711 nM; in the experiment with DDR1, 1010 nM; in the experiment on MAPK14 (compound concentrations: 100 nM and 1000 nM (sheet 'Samples'), CATDS: 5.8125054995699497E-2), 449 nM.

As to `Cc1cc(O)cc(C)c1/C=C/c1cncc(-c2nn[nH]n2)c1.Cl` [GW441806A], the potency estimated from few doses is 85.5 nM in the experiment with ACVR1 (compound concentrations: 100 nM and 1000 nM (sheet 'Samples'), CATDS: 0.132778001486796); 1540 nM with SIK2 (compound concentrations: 100 nM and 1000 nM (sheet 'Samples'), CATDS: 4.4020639379416998E-2).

`COc1cccc(-c2c[nH]c3c(N/N=C/c4ccncc4)ncnc23)c1` [GW814408X]: the potency estimated from few doses with ACVR1 (setting [1]) was 1370 nM; with GSK3A (setting [1]), 133 nM; in the experiment on GSK3B (setting [1]) it was 112 nM; in the experiment with SIK2 (setting [1]) it was 1180 nM; in the experiment on ZAK (setting [1]), 1540 nM.

`Cc1ccc(O)cc1Nc1ccnc2ccc(C(C)(C)C)cc12` [GW856805X]: the potency estimated from few doses is 1.03 nM in the experiment on EPHA1 and 44.2 nM in the experiment on FRK (CATDS: 5.5452484233419301E-2).

The values above are taken from paper PMC11062922 (Nature Chemical Biology, 2023).
